# Anthrax LF prot: blocks Bacillus anthracis lethal factor protease; P15917; multiplex microsphere protease cleavage assay, LF; inhibition, % at 10 µM; hit rate 0.12% among 360,000; AID 588501; also: plate controls were buffer without enzyme for full effect and enzyme alone for no effect
# BoNT-A LC inh2: inhibitors of Botulinum neurotoxin A light chain protease; multiplex microsphere protease substrate cleavage, flow cytometry; inhibition, % at 10 µM; hit rate 0.17% among 360,000; also: plate controls were buffer without enzyme for full effect and enzyme alone for no effect
# Autofluor counter: counter-screen for toxin protease inhibitors: compound fluorescence; compound autofluorescence counterscreen, microsphere flow cytometry; stronger effect = higher value; AID 624483; hit rate 3.1% among 360,000; fluorescence intensity (concentration not given with the values); in the data active = fluorescence intensity above about 16000; inconclusive = no clear call, values can overlap the other calls
# GDH-TPI counter-1: counter-screen for M. tuberculosis FBA inhibitors: GDH-TPI coupled enzymes; GDH-TPI coupled enzyme counterscreen, NADH absorbance; inhibition, % at 4.8 µM; hit rate 1.2% among 360,000; in the data active = inhibition above about 30%;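 also: 0% = DMSO wells and 100% = wells lacking the enzyme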
# FBA Mtb inh: inhibits M. tuberculosis FBA enzyme; purified M. tuberculosis FBA, fluorescence read-out; inhibition, % at 1 µM; hit rate 2.3% among 360,000; in the data active = inhibition above about 27%;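 also: 0% = vehicle and 100% = reference inhibitor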
# Target sequence (P9WQA3 whole entry, looked up): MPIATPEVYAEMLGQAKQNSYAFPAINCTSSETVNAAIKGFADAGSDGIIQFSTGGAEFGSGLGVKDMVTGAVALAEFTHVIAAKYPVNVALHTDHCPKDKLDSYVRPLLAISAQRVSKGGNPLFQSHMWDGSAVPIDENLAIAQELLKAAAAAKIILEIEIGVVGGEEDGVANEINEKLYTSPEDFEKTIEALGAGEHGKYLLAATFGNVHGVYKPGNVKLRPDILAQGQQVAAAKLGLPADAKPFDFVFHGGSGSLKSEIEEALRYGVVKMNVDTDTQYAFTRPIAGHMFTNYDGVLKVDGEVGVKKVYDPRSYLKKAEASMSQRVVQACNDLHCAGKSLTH
# BoNT F protease: inhibitors of Botulinum neurotoxin F light chain protease; Multiplex microsphere protease cleavage assay, flow cytometry; inhibition, % at 10 µM; hit rate 0.22% among 360,000; in the data active = inhibition above about 35%, passing the limit was not always enough; inconclusive = no clear call, values can overlap the other calls; also: plate controls were buffer without enzyme for full effect and enzyme alone for no effect
# Mtb FBA confirm: Mtb FBA inhibition, confirmed; shares compounds with FBA Mtb inh; purified M. tuberculosis FBA, fluorescence read-out; inhibition, % at 1 µM; hit rate 78% among 5,600; in the data active = inhibition above about 27%;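 also: 0% = vehicle wells and 100% = reference inhibitor wells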
# GDH-TPI counter-2: counter-screen for M. tuberculosis FBA inhibitors: GDH-TPI coupled enzyme inhibition; hit rate 81% among 5,600; shares compounds with FBA Mtb inh; GDH-TPI coupled enzyme counterscreen, fluorescence; inhibition, % at 1 µM; in the data active = inhibition above about 10%
# The depositor's hits bear a star; u = inconclusive; x = no result given; + = active, no number. Sampled rows, rich in hits. Any-hit rate of the full collection: about 6.7%. Rule as the data show it, unless noted: active = inhibition above about 30%; inconclusive = no clear call, values can overlap the other calls; inactive = below that.
SMILES,Anthrax LF prot,BoNT-A LC inh2,Autofluor counter,GDH-TPI counter-1,FBA Mtb inh,BoNT F protease,Mtb FBA confirm,GDH-TPI counter-2
COc1ccc(-c2cc3c(c4c2ccn4C)C2CCC3O2)cc1OC (stereo unspecified),-4,1,6255,x,0,-8,x,x
CCC1CCCN1Cn1cnc2c([nH]c3ccc(C)cc32)c1=O (stereo unspecified),-3,0,9005,11,41*,-4,+,+
COCCNC(=O)/C(C#N)=C/c1c(N2CCN(C)CC2)nc2c(C)cccn2c1=O,-13,-2,3635,16,81*,-10,96*,84*
O=C(CCCCCN1C(=O)c2cccc3cccc(c23)C1=O)NCCO,0,0,4218,6,36*,1,90*,74*
Cc1cc(Nc2ccc(F)cc2F)n2nc(C)nc2n1,-2,0,5402,-3,-1,-2,x,x
Cc1ccc2nc3c(cc(C(N)=S)c(=N)n3CCCOC(C)C)c(=O)n2c1,13,45*,13411,4,48*,-9,84*,66*
Cc1nc2ccc(-c3nc4ccccc4[nH]3)cc2[nH]1,-2,1,2187,-9,34*,1,78*,61*
CCCC(=O)Nc1ccc2c(c1)nc1n2CCN(CCOC)C1,2,-2,4165,5,33*,-13,+,179*
NC(=O)COc1c(-c2ccc(Br)o2)oc2ccccc2c1=O,-14,0,3132,35*,105*,12,154*,113*
Cc1cccc2c(C(=O)O)c3cccc(C)c3nc12,14,1,3987,25,95*,u,52*,55*
COc1ccc(-c2cc(C(=O)OCC(=O)N3CCCC3)c3ccccc3n2)cc1,4,1,3171,13,9,0,x,x
COC1C=CC(CNC(=O)c2cc3c(=O)n4cccc(C)c4nc3n2C)(OC)O1 (stereo unspecified),2,0,2480,23,36*,1,176*,109*
O=C(Cc1cccc(NC(=O)C2CCCN(C(=O)c3ccccc3)C2)c1)Nc1ccc(C(=O)N2CCCCC2)cc1 (stereo unspecified),0,0,3963,5,0,-1,x,x
Nc1ccccc1C(=O)NCC1(c2ccccc2)CCCC1,-1,1,3440,-17,33*,19,160*,128*
O=c1c2ccccc2nc(CSc2ncnc3nc[nH]c23)n1-c1ccc(Cl)c(Cl)c1,3,1,4031,-4,-8,-12,x,x
Cc1ccc(CN2CCSc3ccc(C(=O)NCc4ccccn4)cc32)cc1,-4,0,2285,16,66*,2,97*,67*
Cn1c(-c2ccc(CN3CCCCC3)o2)nc2ccccc21,-2,0,4954,4,33*,4,20,12*
CC(C)(C)c1cnnn1-c1ccc(C(=O)CCl)cc1,0,0,3229,7,4,-28,x,x
COc1cc2ccccc2cc1C(=O)O,-7,-2,10579,5,7,-2,x,x
CCc1noc(C)c1C(=O)N1CCN(S(=O)(=O)c2ccc(Cl)cc2)CC1,-1,0,3789,-10,33*,-7,94*,79*
COC(=O)C1=CN(Cc2ccc(OC)cc2)C=C(C(=O)OC)C1c1cccs1,-6,0,4690,-2,71*,2,7,7
CNC(=O)/C(C#N)=C/c1c(N2CCCCCC2)nc2ccccn2c1=O,2,0,4156,0,64*,19,-1,1
N#Cc1c(N)n(CCNC(=O)c2ccccc2)c2nc3ccccc3nc12,0,1,2255,0,98*,-3,+,+
CN1CCc2c(sc(NC(=O)Cc3ccccc3)c2C(N)=O)C1,-1,-1,3997,11,0,-9,x,x
Cc1[nH]nc2c1C(c1cccc(O)c1)C1=C(CC(C)(C)CC1=O)N2 (stereo unspecified),-11,0,2455,9,33*,-4,17,14*
SMILES,Anthrax LF prot,BoNT-A LC inh2,Autofluor counter,GDH-TPI counter-1,FBA Mtb inh,BoNT F protease,Mtb FBA confirm,GDH-TPI counter-2
CCOC(=O)[C@H]1[C@H]2COc3ccccc3[C@@H]2N2C(=O)CN(CC3CCCO3)C(=O)[C@@]12C (stereo partly specified),1,0,4300,-4,-3,-1,x,x
COc1ccc(NC(C)=O)cc1NC(=O)C1CCN(C(=O)Nc2ccccc2)CC1,5,2,5803,-19,-2,9,x,x
CCCCn1c(NC(C)=O)c(C#N)c2nc3ccccc3nc21,0,4,3808,11,59*,21,96*,77*
Cn1ncc(Br)c1C(=O)NC1CCCCC1,-20,0,3652,-2,1,-2,x,x
COc1ccc(CNC(=O)CCC(=O)Nc2cccnc2)cc1,-10,4,3849,-8,0,-4,x,x
CCOc1ccc(-c2cc(C(=O)N3CCN(C)CC3)c3ccccc3n2)cc1,1,2,23119*,19,92*,1,-8,-6
O=C(COc1ccc2c3c(c(=O)oc2c1)CCCC3)NCCN1CCOCC1,1,2,5680,15,48*,-1,-1,-2
O=C(Nc1ccc(NC(=O)c2ccccc2O)cc1)Nc1ccc(F)cc1F,-2,2,4229,16,34*,u,53*,51*
Cc1ccc(C=Nc2ccccc2C(N)=O)s1,0,0,2547,13,58*,1,59*,50*
COc1ccc(-c2cc(=Nc3ccc(C)cc3)c3ccccc3o2)cc1,0,-2,3771,21,29*,0,108*,77*
CC(=O)Oc1ccc(C(=O)Nc2ccc3c(c2)C(=O)N(CCC(=O)O)C3=O)cc1,-1,0,11384,23,47*,1,132*,110*
Nc1cc2nn(-c3ccccc3)nc2cc1Cl,-1,5,3838,8,36*,-2,109*,88*
Cc1noc(C)c1COc1ccc(C(=O)N2CCCC(C(N)=O)C2)cc1 (stereo unspecified),-2,-1,6246,-10,0,-3,x,x
Cc1ccc(S(=O)(=O)N2CCC(C(=O)N(C)C3CCS(=O)(=O)C3)CC2)cc1 (stereo unspecified),2,0,4611,6,4,4,x,x
Nc1nc2sc3c(c2cc1C(=O)N1CCOCC1)CCCC3,4,-1,2844,1,32*,2,56*,54*
CC(=O)Nc1ccc(C(=O)N2CCCCC2c2cc(C(=O)Nc3cccc4c3CCCC4)no2)cc1 (stereo unspecified),2,1,3447,2,-1,2,x,x
Nn1c(SCc2ccccc2F)nnc1-c1ccccn1,x,x,x,9,42*,x,81*,71*
Cc1cc2[nH]c(=O)c(=O)[nH]c2cc1S(=O)(=O)NCC(C)c1ccccc1 (stereo unspecified),2,0,3898,18,24,3,x,x
CCOc1cc(S(=O)(=O)N2CCCC2)ccc1Cl,-7,-3,7807,-4,3,-25,x,x
O=C1CC(c2ccc(F)cc2)C2=C(CCCC2=O)N1 (stereo unspecified),-2,0,2854,-7,8,-9,x,x
CCOC(=O)c1cccc(S(=O)(=O)N(CCO)Cc2cc3cc(OC)ccc3[nH]c2=O)c1,-2,0,9606,6,3,-3,x,x
O=C(NCCc1ccccc1)c1cc(S(=O)(=O)N2CCCC2)ccc1F,-1,1,5354,-3,-1,-5,x,x

# Screening results (PubChem)
